Experimental findings from PubChem BioAssay are described below.

Activity calls are given as the source filed them.

Test [1] in a line: binders of probe aFSTL3 on microarray, primary screen, stem cell growth factor project, biochemical, small-molecule microarray, fluorescence 635/667 (AID 1064).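 Note: measures binding of the biotinylated anti-FSTL3 antibody to printed compounds.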 To be noted: higher = more signal.
A short description of test [2]: binders from COS7 lysate, DM2A8 probe, primary screen, torsin A project, cell lysate, small-molecule microarray, fluorescence 635/667 (AID 1065). To be noted: higher = more signal, COS7 lysate expressing mutant human TOR1A.
A short description of test [3]: binders of probe aFGF2 on microarray, primary screen, stem cell growth factor project, biochemical, small-molecule microarray, fluorescence 635/667 (AID 1067).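 Note: measures binding of biotinylated aFGF2 protein to printed compounds on slides; z-score merges feature fluorescence and signal-to-noise across triplicate slides.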 To be noted: higher = more signal.
The nature of test [4]: binders of probe aFGF10 on microarray, primary screen, stem cell growth factor project, biochemical, small-molecule microarray, fluorescence 635/667 (AID 1071).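 Note: score merges 667 nm spot intensity and signal to noise from triplicate slides.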 To be noted: higher = more signal.
The target in test [5] is Neurogenic locus notch homolog protein 2 (Homo sapiens) (UniProt Q04721). In words: Notch2 binders on small-molecule microarrays, primary screen, biochemical, small-molecule microarray, 635 nm fluorescence, stem cell growth factors (AID 1073). As to conditions: Notch2 binding, higher = more signal.
Sequence of Neurogenic locus notch homolog protein 2 (Homo sapiens) (Q04721 whole entry, looked up, canonical isoform): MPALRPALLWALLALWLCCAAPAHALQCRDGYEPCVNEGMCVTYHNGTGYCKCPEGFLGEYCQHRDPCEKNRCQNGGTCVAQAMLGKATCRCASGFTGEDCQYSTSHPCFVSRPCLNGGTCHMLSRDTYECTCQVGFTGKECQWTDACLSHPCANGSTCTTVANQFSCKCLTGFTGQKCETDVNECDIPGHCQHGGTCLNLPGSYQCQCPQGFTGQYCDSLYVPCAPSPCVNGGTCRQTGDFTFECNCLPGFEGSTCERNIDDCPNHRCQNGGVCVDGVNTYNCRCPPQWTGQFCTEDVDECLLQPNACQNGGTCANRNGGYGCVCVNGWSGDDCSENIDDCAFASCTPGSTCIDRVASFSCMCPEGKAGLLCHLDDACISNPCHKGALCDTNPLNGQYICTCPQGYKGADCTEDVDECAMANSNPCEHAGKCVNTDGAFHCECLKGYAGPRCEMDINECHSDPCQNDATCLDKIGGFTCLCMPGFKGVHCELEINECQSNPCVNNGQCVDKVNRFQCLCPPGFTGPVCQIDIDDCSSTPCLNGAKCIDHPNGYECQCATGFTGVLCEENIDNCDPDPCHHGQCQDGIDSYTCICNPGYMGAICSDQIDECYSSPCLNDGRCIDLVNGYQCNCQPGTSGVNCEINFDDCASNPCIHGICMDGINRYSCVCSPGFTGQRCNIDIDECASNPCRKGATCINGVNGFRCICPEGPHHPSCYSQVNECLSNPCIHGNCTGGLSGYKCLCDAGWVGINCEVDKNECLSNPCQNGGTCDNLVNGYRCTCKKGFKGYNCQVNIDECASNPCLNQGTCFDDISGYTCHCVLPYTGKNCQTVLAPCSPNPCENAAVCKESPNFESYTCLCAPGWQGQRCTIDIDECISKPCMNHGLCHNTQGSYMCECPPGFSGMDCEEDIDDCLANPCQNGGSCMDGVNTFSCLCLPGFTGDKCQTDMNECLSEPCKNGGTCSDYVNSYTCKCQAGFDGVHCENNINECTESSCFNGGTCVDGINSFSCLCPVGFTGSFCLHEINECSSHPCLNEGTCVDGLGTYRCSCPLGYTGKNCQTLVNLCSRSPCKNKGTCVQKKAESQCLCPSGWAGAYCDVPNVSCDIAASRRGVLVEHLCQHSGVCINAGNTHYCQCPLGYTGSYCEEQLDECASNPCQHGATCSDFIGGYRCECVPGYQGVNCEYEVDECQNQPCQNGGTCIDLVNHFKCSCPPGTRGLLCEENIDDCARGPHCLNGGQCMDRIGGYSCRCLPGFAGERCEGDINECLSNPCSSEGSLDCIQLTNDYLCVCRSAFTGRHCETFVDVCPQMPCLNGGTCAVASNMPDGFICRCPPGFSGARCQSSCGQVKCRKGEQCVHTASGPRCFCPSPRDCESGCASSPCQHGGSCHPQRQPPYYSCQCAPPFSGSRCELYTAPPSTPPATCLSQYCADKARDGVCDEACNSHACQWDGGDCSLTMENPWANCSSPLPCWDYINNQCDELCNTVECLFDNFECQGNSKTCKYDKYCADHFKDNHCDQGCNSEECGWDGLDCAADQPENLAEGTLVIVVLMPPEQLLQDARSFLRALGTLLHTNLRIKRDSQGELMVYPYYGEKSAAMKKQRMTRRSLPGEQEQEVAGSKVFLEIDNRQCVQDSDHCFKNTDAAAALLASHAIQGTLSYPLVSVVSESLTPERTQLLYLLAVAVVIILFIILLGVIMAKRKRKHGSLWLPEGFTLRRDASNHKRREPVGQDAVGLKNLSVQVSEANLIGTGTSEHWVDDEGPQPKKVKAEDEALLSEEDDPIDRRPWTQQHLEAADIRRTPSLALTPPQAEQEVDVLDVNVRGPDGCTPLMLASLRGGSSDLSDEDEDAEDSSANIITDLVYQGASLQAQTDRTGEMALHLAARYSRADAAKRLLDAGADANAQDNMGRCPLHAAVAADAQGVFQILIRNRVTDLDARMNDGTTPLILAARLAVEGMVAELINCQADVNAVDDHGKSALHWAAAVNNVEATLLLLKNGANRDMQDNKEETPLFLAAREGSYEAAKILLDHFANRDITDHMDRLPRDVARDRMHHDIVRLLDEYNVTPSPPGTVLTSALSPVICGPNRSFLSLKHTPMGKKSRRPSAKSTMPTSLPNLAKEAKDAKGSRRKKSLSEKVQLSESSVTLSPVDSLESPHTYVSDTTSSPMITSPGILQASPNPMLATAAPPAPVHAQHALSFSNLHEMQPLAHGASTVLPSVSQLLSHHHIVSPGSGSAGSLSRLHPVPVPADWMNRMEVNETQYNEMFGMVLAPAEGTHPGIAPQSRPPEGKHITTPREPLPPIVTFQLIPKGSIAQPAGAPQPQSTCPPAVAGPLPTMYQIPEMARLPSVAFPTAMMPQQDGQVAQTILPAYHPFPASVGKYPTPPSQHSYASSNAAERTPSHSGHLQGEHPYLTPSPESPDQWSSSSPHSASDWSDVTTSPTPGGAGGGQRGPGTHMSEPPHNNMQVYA
Test [6] deals with Pro-neuregulin-1, membrane-bound isoform (Homo sapiens) (UniProt Q02297). Nature of the test: NRG1 binders on small-molecule microarrays, primary screen, psychiatric disease protein project, biochemical, small-molecule microarray, fluorescence 635/667 (AID 1075).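 Note: score combines 667 nm spot fluorescence with signal to noise.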 As to conditions: NRG1 binding, 635 nm fluorescence, higher = more signal.
Sequence of Pro-neuregulin-1, membrane-bound isoform (Homo sapiens) (Q02297 whole entry, looked up, the tested form may be a part, canonical isoform): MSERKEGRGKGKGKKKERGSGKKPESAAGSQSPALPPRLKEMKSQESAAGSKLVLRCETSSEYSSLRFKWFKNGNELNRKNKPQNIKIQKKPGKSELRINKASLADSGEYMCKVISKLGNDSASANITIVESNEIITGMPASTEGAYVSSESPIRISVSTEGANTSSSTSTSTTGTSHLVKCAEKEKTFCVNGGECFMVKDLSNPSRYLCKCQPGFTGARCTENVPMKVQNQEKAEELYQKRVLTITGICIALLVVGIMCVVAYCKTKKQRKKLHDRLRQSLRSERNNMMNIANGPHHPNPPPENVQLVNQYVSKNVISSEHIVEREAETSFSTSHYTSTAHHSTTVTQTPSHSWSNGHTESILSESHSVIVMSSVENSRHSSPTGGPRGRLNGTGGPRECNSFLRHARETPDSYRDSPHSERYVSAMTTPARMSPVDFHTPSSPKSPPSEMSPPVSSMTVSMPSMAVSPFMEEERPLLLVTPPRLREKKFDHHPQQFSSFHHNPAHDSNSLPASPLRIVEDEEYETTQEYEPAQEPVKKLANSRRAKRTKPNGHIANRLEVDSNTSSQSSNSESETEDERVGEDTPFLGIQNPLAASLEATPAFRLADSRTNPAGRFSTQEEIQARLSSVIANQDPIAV
Test [7] relates to Neuregulin-1 EGF-like domain. Nature of the test: binders of neuregulin-1 EGF-like domain, primary screen, biochemical, small-molecule microarray, 635 nm fluorescence (AID 1081).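 Note: binding of the protein to compounds printed on small-molecule microarray slides.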 As to conditions: small-molecule microarray binding, higher = more signal.
The nature of test [8]: FRG1 promoter luciferase signal modulators, primary screen, FRG1 inhibition for FSHD, cell-based, C2C12 myotubes, firefly/Renilla luciferase, luminescence (AID 1084). As to conditions: higher = more signal, called active from +8 up or from −8 down.
The nature of test [9]: binders of probe aFST on microarray, primary screen, stem cell growth factor project, biochemical, small-molecule microarray, fluorescence 635/667 (AID 1086).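 Note: score merges 667 nm fluorescence with signal-to-noise of each printed compound spot.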 To be noted: higher = more signal.
Test [10] can be described thus: binders of probe aHhip on microarray, primary screen, stem cell growth factor project, biochemical, small-molecule microarray, fluorescence 635/667 (AID 1087).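 Note: score merges spot fluorescence at 667nm with spot signal to noise ratio.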 As to conditions: higher = more signal.
Test [11] relates to PRMT1 (protein arginine N-methyltransferase 1). Nature of the test: PRMT1 binders on small-molecule microarrays, primary screen, biochemical, small-molecule microarray, 635 nm fluorescence (AID 1088).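 Note: binding of Prmt1 protein to compounds spotted on small-molecule microarray slides.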 As to conditions: small-molecule microarray binding, higher = more signal.
Test [12] is described as follows: yeast growth modulation, basal conditions, primary screen, YJM789 clinical isolate, OD600, 24 h (AID 1089).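 Note: growth of clinical yeast isolate S. cerevisiae YJM 789 seeded 1000 cells per well; test concentration not given here.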 As to conditions: S. cerevisiae YJM789 growth, higher = more signal, called active from +8 up or from −8 down.
Test [13] in a line: fission yeast growth modulation, primary screen, strain 972, OD600, 24 h, no modulator (AID 1090).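 Note: basal condition with compound alone and no growth modifier present; test concentration not given here.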 As to conditions: S. pombe 972 growth, higher = more signal, called active from +8 up or from −8 down.
Test [14] in a line: S. cerevisiae growth modulation with rapamycin, primary screen, strain BY4716, OD600, 96 h (AID 1091). Note: test concentration not given here. As to conditions: higher = more signal, called active from +8 up or from −8 down.
In test [15] the target is Torsin-1A-interacting protein 2 (Homo sapiens) (UniProt Q8NFQ8). Nature of the test: LULL1 binders on small-molecule microarray, primary screen, cell lysate, human LULL1 lysate, 635/667 nm fluorescence (AID 1092).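 Note: probe is lysate of COS7 cells overexpressing human LULL1; score merges per-feature 667 nm fluorescence with signal-to-noise.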 To be noted: hLULL1 lysate binding, 635 nm fluorescence, higher = more signal.
Sequence of Torsin-1A-interacting protein 2 (Homo sapiens) (Q8NFQ8 whole entry, looked up): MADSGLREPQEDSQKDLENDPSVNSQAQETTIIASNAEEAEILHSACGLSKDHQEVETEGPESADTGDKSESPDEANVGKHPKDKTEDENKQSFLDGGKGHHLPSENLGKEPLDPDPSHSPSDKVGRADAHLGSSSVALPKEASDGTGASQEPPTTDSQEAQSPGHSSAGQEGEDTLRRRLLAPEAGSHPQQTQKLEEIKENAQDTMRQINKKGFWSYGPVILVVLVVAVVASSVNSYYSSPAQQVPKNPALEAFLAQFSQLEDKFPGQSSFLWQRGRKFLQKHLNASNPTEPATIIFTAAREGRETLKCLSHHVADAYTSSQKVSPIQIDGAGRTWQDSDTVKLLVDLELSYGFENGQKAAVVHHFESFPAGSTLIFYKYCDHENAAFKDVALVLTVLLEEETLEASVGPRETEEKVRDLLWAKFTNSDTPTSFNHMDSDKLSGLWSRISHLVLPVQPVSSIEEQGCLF
Test [16] is described as follows: E. coli growth modulation, two-sided OD650, primary screen, E. coli filamentation project, strain DRC41, 24 h (AID 1093).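 Note: MC1000 strain lacking acrAB efflux and sulA so SOS filamentation is blocked; test concentration not given here.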 To be noted: OD650, 24 h, higher = more signal, called active from +8 up or from −8 down.
The nature of test [17]: small-molecule microarray binders of probe aLefty2, primary screen, biochemical, biotinylated probe, 635/667 nm fluorescence (AID 1094).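 Note: score merges spot fluorescence near 667 nm with spot signal-to-noise ratio.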 To be noted: higher = more signal.
Test [18] relates to Noggin (protein binding on small-molecule microarray). In words: Noggin binders on small-molecule microarray, primary screen, biochemical, 635/667 nm fluorescence (AID 1095).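 Note: score merges 667 nm feature fluorescence with signal to noise over triplicate slides.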 To be noted: 635 nm fluorescence, higher = more signal.
For test [19], the target named is Neurogenic locus notch homolog protein 3 (Homo sapiens) (UniProt Q9UM47). Nature of the test: NOTCH3 binders on small-molecule microarray, primary screen, biochemical, 635/667 nm fluorescence (AID 1096). As to conditions: NOTCH3 binding, 635 nm fluorescence, higher = more signal.
Test [20] is described as follows: small-molecule microarray binders of probe aEGFR, primary screen, biochemical, biotinylated probe, 635/667 nm fluorescence (AID 1097).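 Note: probe is a biotinylated anti-EGFR antibody binding compounds printed on slides; score combines fluorescence near 667 nm and signal to noise of each spot.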 As to conditions: higher = more signal.

For `CCCCN1CC=CC23O[C@@H]4/C=C\CCCOC(=O)C4[C@H]2C(=O)N(C(C)CO)[C@@H]3C1=O` (stereo not given in full), the composite z-score was -0.0235 in test [1]; -0.809 in [2]; -0.0963 in test [3]; -0.272 in test [4]; -0.327 in test [5]; 0.223 in [6]. In addition, the composite z-score was 1.19 in test [7]; -0.375 in [9]; -0.261 in test [10]; -0.376 in test [11]; -0.0431 in [15]; -0.282 in test [17]. The values for the composite z-score in [18], in test [19] and in [20] were 0.16, -0.0087 and -0.233, respectively. Besides, the z-score in test [8] is -1.01 (inactive); in test [12], -0.0849 (inactive); in [13] it was -0.958 (inactive); in test [14] it was -0.417 (inactive); in test [16], 0.315 (inactive).
For `C=CCC(OC(C)=O)[C@@H]1[C@@H](N(Cc2cc3ccccc3o2)C(=O)c2ccc(C)cc2)c2cc(OCCCO)ccc2N1C(=O)c1ccc(-c2ccccc2)cc1` (stereo not given in full), the composite z-score was -0.292 in test [1]; 0.195 in test [2]; 0.0337 in test [3]; 0.18 in test [4]; 0.127 in [5]; -0.158 in test [6]. Further, the composite z-score in test [7] was -0.491; in test [9], -0.21; in [10], 0.113; in test [11], -0.486; in test [15], 0.666; in [17], 0. Also, the values for the composite z-score in test [18], in [19] and in test [20] were 0.132, -0.217 and -0.258, respectively. Also, the z-score in [8] is -1.35 (inactive); in test [12] it was -6.89 (inactive); in [13] it was -1.27 (inactive); in test [14] it was -2.17 (inactive); in test [16], -0.818 (inactive).
On to `CN(C)CCCC[C@@H]1NC(=O)[C@@H]2C[C@H](C(=O)NCCCCCCN)[C@H](c3ccc(O)cc3)N2C1=O`, for which the composite z-score in [1] stood at 1.95; in test [2], 0.58; in [3], 0.15; in test [4] it was 0.727; in test [5], 0.921; in test [6], 1.39. Moreover, the composite z-score was 1.44 in test [7]; 2.16 in test [9]; 0.861 in test [10]; 1.18 in test [11]; 2.52 in [15]; 0.892 in test [17]. In addition, the composite z-score in test [18] is 0.855; in [19] it was 0.526; in test [20] it was 0.678. Moreover, the z-score is -0.0024 (inactive) in [8]; 0.377 (inactive) in test [12]; -2.04 (inactive) in test [13]; 0.638 (inactive) in test [14]; -0.47 (inactive) in [16].
`C=C(COC)C(=O)CC[C@@H](OC(=O)c1ccccc1-c1ccccc1C(=O)O)c1ccc(CO)o1`: the composite z-score in test [1] was -0.229; in test [2], 1.23; in test [3], -0.0449; in [4], -0.177; in test [5], 0.187; in test [6], 0.982. For the same compound, the composite z-score was 1.36 in test [7]; -0.551 in test [9]; -0.0994 in [10]; 1.38 in test [11]; 2.4 in [15]; -0.215 in test [17]. In addition, the composite z-score in test [18] is 1.63; in test [19], 0.314; in [20] it was -0.0512. In addition, the z-score is -3.75 (inactive) in test [8]; -24.5 (active) in test [12]; -20.5 (active) in [13]; -4.45 (inactive) in test [14]; -0.177 (inactive) in [16].
With `COc1ccc([Si](C)(C)[C@@H]2[C@@H](CCO)O[C@]3(C(=O)N(Cc4ccc(N5C(=O)c6cccc7cccc5c67)cc4)c4ccccc43)[C@H]2C)cc1`, the composite z-score in [1] is 0.458; in test [2] it was 0.23; in [3] it was -0.0566; in [4] it was -0.383; in [5] it was -0.35; in test [6] it was 0.995. The composite z-score in test [7] is 0.695; in test [9], -0.292; in test [10] it was -0.189; in test [11] it was 0.856; in test [15], 0.854; in test [17], -0.0728. Besides, the results for the composite z-score in test [18], in [19] and in test [20] were -0.753, -0.017 and -0.208, respectively. Moreover, the z-score in test [8] is -3.01 (inactive); in [12], 1.41 (inactive); in test [13], 1.54 (inactive); in test [14], 35.5 (active); in [16] it was 0.631 (inactive).
